Compound activity deposited in PubChem by several laboratories.
Sampled rows, rich in hits. Any-hit rate of the full collection: about 1.1%.
CatL inh: inhibitors of human cathepsin L, biochemical. purified cathepsin L, fluorogenic substrate, fluorescence. inhibition, %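 (tested at 10 µM)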. actives 0.17% (n = 58,000); in the data active = inhibition above about 45%;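 note: 0% = enzyme with no compound and 100% = no enzyme blank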
SK-BR-3 tox 24h: SK-BR-3 proliferation inhibitors, primary screen, cell-based, human, 24 h | SK-BR-3 viability, CellTiter-Glo ATP luminescence; stronger effect = lower value | actives 0.47% (n = 41,000) | viability, % at 10 µM | AID 847, 2007;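 active = viability at or below the median of all test compounds minus 3 SD, in both replicates if run twice, cut at about 45% in these data; inconclusive = duplicate replicates that disagree with each other; inactive = viability above that cutoff in every replicate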;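 note: 100% = median untreated cell wells and 0% = median positive control drug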
CatB mix inh: cathepsin B inhibitors from pooled compounds, primary screen, biochemical, compound mixtures, AMC fluorescence | P07858 | Purified cathepsin B, AMC dipeptide fluorescence | inhibition, %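 (ten-compound pools at 5 µM per compound and 50 µM total)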 | actives 0.06% (n = 62,000) | AID 488, 2006; in the data active = inhibition above about 22%, passing the limit was not always enough; inconclusive = no clear call, values can overlap the other calls;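 note: 0% = enzyme without compound and 100% = no enzyme blank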
Her2 expr inh: inhibitors of Her2 protein expression, primary screen, SKBR-3 cells, AlphaScreen, 66K library. Receptor tyrosine-protein kinase erbB-2 (Homo sapiens), P04626. SKBR-3 HER2 protein level, 18-24 h; stronger effect = lower value. HER2 level % of control, % at 10 µM. actives 0.69% (n = 65,000);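 active = HER2 level under 5% of the carrier-only control; inconclusive = no clear call, values can overlap the other calls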;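 note: 100% = DMSO carrier and 0% = 500 nM PU-H71 HSP90 inhibitor; lower value means stronger loss of Her2 protein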
CatB inh: human cathepsin B inhibitors, primary screen, biochemical, fluorogenic substrate. P07858. purified cathepsin B, fluorescence. inhibition, %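 (tested at 10 µM)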. actives 0.1% (n = 63,000). AID 453, 2006; in the data active = inhibition above about 21%;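 note: 0% = enzyme with no compound and 100% = no enzyme blank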
CatS inh: inhibitors of human cathepsin S, biochemical, compound mixtures; recombinant cathepsin S, AMC dipeptide fluorescence, pooled mixtures; inhibition, %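 (tested at 5 µM per compound within 10-compound mixtures)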; actives 0.06% (n = 62,000); AID 501, 2006; in the data active = inhibition above about 32%, passing the limit was not always enough; inconclusive = no clear call, values can overlap the other calls;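 note: 0% = enzyme without compound and 100% = blank without enzyme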
Target sequence (P25774 115-331 limits assumed): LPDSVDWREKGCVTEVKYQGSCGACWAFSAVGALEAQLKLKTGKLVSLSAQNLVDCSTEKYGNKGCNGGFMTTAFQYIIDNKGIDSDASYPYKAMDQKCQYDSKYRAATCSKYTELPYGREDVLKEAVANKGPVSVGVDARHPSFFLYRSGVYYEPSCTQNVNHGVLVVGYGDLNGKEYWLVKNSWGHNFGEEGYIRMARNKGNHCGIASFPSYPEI
Numbers without * were called inactive; ? = inconclusive; . = no result given.

SMILES	CatL inh	SK-BR-3 tox 24h	CatB mix inh	Her2 expr inh	CatB inh	CatS inh
Cc1ccc(-c2nnc3ccc(SC(C)C(=O)O)nn23)cc1 (stereo not drawn)	3	.	1	106	7	11
COC(=O)c1cc(NC(=O)c2c(Cl)nc3sccn23)cc(C(=O)OC)c1	-1	26*	6	20	3	4
CCN(CC)CCCN1C(=O)C(O)=C(C(C)=O)C1c1ccc(OC)cc1OC (stereo not drawn)	.	.	0	89	2	0
O=C(c1cncc(Br)c1)N1CCN(c2ccc(N3CCOCC3)nn2)CC1	14	.	1	91	52*	11
O=C(c1ccc(=O)[nH]c1)N(Cc1ccco1)C1(C(=O)NC2CCCC2)CCCCC1	1	101	4	117	2	4
Clc1ccccc1Cn1nnc2c(N3CCCC3)ncnc21	.	.	.	103	.	.
O=C(C1CCN(c2nnc(N3CCCC3=O)s2)CC1)N1CCN(Cc2ccc3c(c2)OCO3)CC1	47*	85	4	70	-5	11
Cc1ccc(Nc2nc(N)nc(CN3CCN(C(=O)c4ccco4)CC3)n2)cc1Cl	4	100	6	90	-5	3
COc1ccc2c(c1)N(C(=O)CSc1n[nH]c(C)n1)C(C)(C)C=C2C	1	101	1	108	3	8
O=C1C2=C(SCCS2)C(=O)N1CCCO	-3	105	-1	1.1*	2	-14
O=C1CCCC2=C1C(c1ccco1)Nc1ccc3ccccc3c12 (stereo not drawn)	-26	.	-9	95	-3	1
N=c1sccn1CC(=O)Nc1ccccc1-c1ccccc1	0	33*	7	110	1	6
Cc1c(C#N)c(N=CN(C)C)c(C(=O)c2ccccc2)n1-c1ccccc1	-1	.	0	112	2	-4
CC(C)(C)OC(=O)N[C@@H](Cc1ccccc1)c1nnc(S(=O)(=O)Cc2cccc(F)c2)o1	31	127	3	-16*	4	-3
CCOc1ccc(-c2[nH]ncc2Oc2ccccc2OCC)c(O)c1	20	90	-4	-18*	14	-3
CN(C)CC(O)COc1cc2ccccc2cc1C(=O)N1CCCCC1 (stereo not drawn)	-13	91	4	96	-6	-5
Cc1ccc(S(=O)(=O)n2nc(OC(=O)c3cccs3)cc2N)cc1	-7	.	47*	150	64*	4
Nc1nc(-c2cccs2)c(NC(=O)c2ccccc2)s1	10	.	3	-11*	3	-11
CCOc1cc(N2CCOCC2)c(OCC)cc1NC(=O)c1cc(-c2ccco2)nc2ccccc12	9	44*	2	23	3	11
COc1cc(OC)cc(-c2nnc(SCC(=O)N(C(C)C)C(C)C)o2)c1	-6	39*	-2	132	-2	-5
CCOC(=O)CC1=C(C(=O)OCC)C(c2ccc(OC)cc2OC)C(C#N)=C(N)O1 (stereo not drawn)	-10	.	3	-20*	-4	-6
O=S1(=O)C=C(Sc2nc3cc(Cl)ccc3o2)c2ccccc21	-4	.	1	-18*	2	0
CN1CCN(CC(=O)N2CCn3c4c(c5cc(C6CCCCC6)ccc53)CCCC42)CC1 (stereo not drawn)	20	.	4	-16*	5	16
O=C(CN1C(=O)C2C3C=CC(C3)C2C1=O)NCCN1CCCc2ccccc21 (stereo not drawn)	8	102	7	120	-2	7
CCOc1cccc(C2C(C#N)=C(N)Oc3cc(C)n(Cc4ccccn4)c(=O)c32)c1OCC (stereo not drawn)	-2	85	-1	82	8	-8
SMILES	CatL inh	SK-BR-3 tox 24h	CatB mix inh	Her2 expr inh	CatB inh	CatS inh
CCN(C(=O)COc1cc(=O)n(CC)c2ccccc12)c1cccc(Cl)c1	3	.	4	104	25*	6
Cc1cccc(N(CC(=O)NCc2ccc3c(c2)OCO3)C(=O)CCC(=O)Nc2ccccn2)c1	-6	56	-6	-30*	1	4
Cc1c(Cl)cccc1NC(=O)NC1CCCCC1	-1	83	0	106	2	-9
CC[C@@H](C)[C@H](NC(=O)OC(C)(C)C)c1nnc(S(=O)(=O)Cc2cc(C)ccc2C)o1	31	97	11	-13*	19	8
COC(=O)C1=C(C)NC(=O)CC1c1cccc(Cl)c1Cl (stereo not drawn)	.	.	2	77	6	2
O=c1[nH]c(CSc2nnc(-c3ccncc3)n2Cc2ccco2)nc2ccccc12	-10	78	3	113	-2	-3
